# From PubChem
# FAS TE block: inhibitors of human fatty acid synthase thioesterase domain | 360,000 compounds, 0.67% hits | P49327 | inhibition, % at 15 µM | recombinant FAS-TE, OMFH fluorogenic substrate, fluorescence endpoint | AID 602261;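 active means compounds whose normalised, plate-corrected inhibition of enzyme fluorescence in the single-dose primary screen is 50% or more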
# PfG6PD inh: PfG6PD (Plasmodium falciparum) enzyme inhibition | AID 504690 | PfGluPho enzyme, NADPH resazurin-diaphorase fluorescence | inhibition, % at 20 µM | 350,000 compounds, 0.78% hits;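 active means inhibition reaching at least a set limit at 20 µM in the primary screen, cut at about 59% in these data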
# KLK7 zymogen act: proKLK7 (human) activation, primary screen; purified proKLK7, EDANS-DABCYL substrate fluorescence; 100% is mature enzyme control, 0% vehicle; activation, % at 7 µM; 370,000 compounds, 0.9% hits;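 active means activation above the mean of all tested compounds plus 3 SD, computed per campaign excluding outliers beyond control limits, cut at about 13% in these data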
# Neddyl block: cullin neddylation inhibition | P61081+Q13564 | TR-FRET cullin neddylation, biochemical | calls only at 25 µM | 360,000 compounds, 0.58% hits; in the data active means inhibition above about 36%
# PfG6PD confirm: PfG6PD inhibition, single-dose confirmed; shares compounds with PfG6PD inh; recombinant PfGluPho, NADPH-diaphorase-resazurin fluorescence; 2,400 compounds, 34% hits; inhibition, % at 20 µM;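 active means inhibition of at least 50% at 20 µM in any single replicate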
# Diaph ctr 10uM: counter-screen for P. falciparum G6PD inhibitors: diaphorase inhibitors, oxidizers | shares compounds with PfG6PD inh | diaphorase-coupled resazurin reduction, fluorescence, NADPH 10 uM | inhibition, % at 20 µM | 820 compounds, 39% hits;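 active means average inhibition reaching 50% or more with the compound at 20 µM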;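 further: resorufin red fluorescence formed as diaphorase reduces resazurin using NADPH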
# Diaph ctr 30uM: inhibits diaphorase or oxidizes, flagging false PfG6PD hits; shares compounds with PfG6PD inh; Diaphorase/resazurin coupled assay, resorufin fluorescence, 30 uM NADPH; inhibition, % at 20 µM; 820 compounds, 29% hits; AID 504863;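 active means inhibition averaging 50% or more, tested at 20 µM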
# Hits are given with their value; i = inactive; nt = no result given; + = active, no number. An excerpt weighted towards active compounds, which were near 2.7% of everything screened.
SMILES,FAS TE block,PfG6PD inh,KLK7 zymogen act,Neddyl block,PfG6PD confirm,others
Cc1cc(C)cc(Oc2coc3cc(OC(=O)c4cccnc4)ccc3c2=O)c1,i,i,i,nt,nt,
O=C1NC(c2ccc3ccccc3c2)Nc2ccccc21 (stereo not given),i,i,i,nt,nt,
CCCCC(=O)Nc1sc(C(=O)N(CC)CC)c(C)c1C(=O)OC,i,70,i,i,i,
C[C@@H]1CN([C@@H](C)CO)C(=O)CCCn2cc(nn2)CO[C@H]1CN(C)C(=O)Nc1ccc(N2CCN(C)CC2)cc1,nt,nt,i,nt,nt,
CCn1c(N)c(C(=O)NCC2CCCO2)sc1=S (stereo not given),i,61,i,i,i,
CCSC1=C(C#N)C(c2ccc(OC)c(OC)c2)CC(=O)N1 (stereo not given),i,i,i,i,nt,
O=C(N/C(=C/c1cccc(Br)c1)C(=O)N1CCOCC1)c1ccco1,i,i,i,i,nt,
CCc1cc(-c2n[nH]c(C)c2-c2ccccc2Cl)c(O)cc1OC,i,98.0,i,i,51.3,Diaph ctr 10uM=55.0;Diaph ctr 30uM=i
Cc1ccccc1-n1sc2cc(F)ccc2c1=O,i,114,i,i,114,Diaph ctr 10uM=i;Diaph ctr 30uM=i
COCCn1c(=O)sc2ccccc2c1=O,i,i,i,i,nt,
CCCn1c(=N)n(CC(=O)c2ccc(Cl)cc2)c2ccccc21,i,i,i,i,nt,
CCn1c(N)c(C(=O)NC)sc1=S,i,80,i,i,50,Diaph ctr 10uM=i;Diaph ctr 30uM=i
Cc1ccc(OC(=O)CN2C(=O)c3ccccc3C2=O)cc1C,i,i,i,i,nt,
O=[N+]([O-])c1ccc(C=Nc2ccc(Cl)c([N+](=O)[O-])c2)s1,i,nt,i,i,nt,
CCOc1ccc(C(=O)/C=C/c2cn(CN3CCN(C)CC3)c3ccccc23)cc1,i,62,i,i,i,
O=C(NCc1ccco1)C1CCCN(S(=O)(=O)c2ccc(F)cc2)C1 (stereo not given),nt,nt,i,nt,nt,
COc1ccc(Nc2cc(C)c3c(O)cccc3n2)cc1,i,120,i,i,56,Diaph ctr 10uM=i;Diaph ctr 30uM=i
CCOc1ccc2c(ccc(/C=C/c3cc(C)c4cccnc4c3O)[n+]2C)c1,i,92,nt,i,i,
CCc1nc(N2CCOCC2)c(C#N)c2c1CCCC2,i,i,i,i,nt,
Cc1c(N=Nc2ccc(O)cc2)c(=O)n(-c2ccccc2)n1C,i,i,i,i,nt,
COc1ccc(CSCC(=O)N/N=C/c2ccccc2OCc2ccccc2)cc1,i,89,i,i,i,
CC(=O)Nc1ccc2c(=O)n(-c3ccccc3)sc2c1,i,127,i,i,105,Diaph ctr 10uM=i;Diaph ctr 30uM=i
Clc1nssc1=Nc1ccc(Br)cc1,i,79,i,i,i,
CCCN1C(=O)c2ccccc2NC1c1ccc(Cl)c(Cl)c1 (stereo not given),i,i,i,nt,nt,
Cn1cc(C2=C(c3ccc(Cl)cc3Cl)C(=O)NC2=O)c2ccccc21,i,66,i,i,i,
SMILES,FAS TE block,PfG6PD inh,KLK7 zymogen act,Neddyl block,PfG6PD confirm,others
O=C(Nc1sc2c(c1C(=O)O)CCC2)c1ccccc1,i,62,i,i,i,
CC(=O)c1cccc(OCC(=O)c2cc(C)n(-c3cc(C)on3)c2C)c1,i,117,i,i,62,Diaph ctr 10uM=62;Diaph ctr 30uM=55
COC(=O)[C@]12C[C@H](CC(=O)N3CCSCC3)C(=O)N(Cc3cccc4ccccc34)C1=C[C@H](C(C)(C)C)O[C@@H]2C,nt,nt,i,nt,nt,
Oc1ccc(/C=N/N=C(c2ccccc2)c2ccccc2)c(O)c1O,i,75,i,i,73,Diaph ctr 10uM=51;Diaph ctr 30uM=i
COc1ccc(S[C@]2(C(=O)N3CCN(c4ncccn4)CC3)CC(=O)N(c3ccccc3)[C@@H]2c2ccc(OC)cc2)cc1,nt,nt,i,nt,nt,
CCOc1ccc(S(=O)(=O)NCc2ccccc2Cl)cc1C(N)=O,i,75,i,i,i,
CCOC(=O)c1[nH]cc(-c2ccccc2)c1N1CCOCC1,i,73,i,i,i,
O=S(=O)(Nc1ccccc1N1CCCCC1)c1ccc(Cl)s1,i,86,i,i,i,
COC(=O)C[C@H]1CC[C@@H]2[C@@H](COc3ccc(NC(=O)c4ccno4)cc3C(=O)N2C)O1,nt,nt,i,nt,nt,
COc1cccc(C(=O)Nc2sc(C(C)C)cc2C(N)=O)c1OC,i,98,i,nt,i,
CCc1c(C)nc2cc(-c3ccc(OC)c(OC)c3)nn2c1NCC1CC1,i,62,i,nt,i,
CCc1nnc(N/N=C/c2c(C)[nH]c3ccccc23)n1N,i,60,i,i,i,
COC(=O)CCC(=O)OC1(C)C(=O)C2=CN(Cc3ccc(OC)cc3)C(c3ccc(OC)cc3)=CC2=C(Br)C1=O (stereo not given),i,i,i,i,nt,
O=C(Nc1ccccc1)Nc1nc2ncccn2c1-c1ccc(F)cc1,nt,nt,i,nt,nt,
CC(=O)Cc1cc(O)c2ccccc2c1OC(=O)c1ccccc1,i,66,i,i,i,
COc1ccc(CNCC#Cc2ccccc2)c(OC)c1,nt,nt,i,nt,nt,
CC(C)(C=O)C1=CC(=O)c2ccccc2C1=O,i,119,i,i,103,Diaph ctr 10uM=85;Diaph ctr 30uM=66
Nc1ccc(S(N)(=O)=O)cc1N,i,60,i,i,i,
CCCCCOc1ccc(N2C(=O)CC(N(O)c3ccccc3)C2=O)cc1 (stereo not given),i,i,i,i,nt,
O=C(CSc1nnc(SCc2cccc3ccccc23)s1)c1ccc(F)cc1,nt,nt,i,nt,nt,
O=C(Cn1nnc(-c2ccccc2F)n1)Nc1ccc(Cl)cc1,nt,nt,i,nt,nt,
CCN1C(=O)[C@H]2[C@@H](c3ccc(C)cc3)N3C(=O)N(c4cccc(Cl)c4)C(=O)[C@@]3(Cc3ccccc3)[C@H]2C1=O,i,i,i,i,nt,
COc1ccccc1/C=N/NC(=O)c1nnn(-c2nonc2N)c1-c1ccccc1,i,i,i,i,nt,
CC(C)CC(C(=O)Oc1ccc2c3c(c(=O)oc2c1)CCC3)N1C(=O)c2ccccc2C1=O (stereo not given),i,i,i,nt,nt,
O=C(CSc1nc2sc3c(c2c(=O)n1-c1ccc(Cl)cc1)CCC3)Nc1ccc(C(=O)O)cc1,nt,nt,i,nt,nt,
C=CCn1c2ccccc2c(=O)c2cc(C#CC3(O)CCCCC3)ccc21,i,104,i,nt,55,Diaph ctr 10uM=70;Diaph ctr 30uM=54
CCOc1ccc(C2NC(=O)c3ccccc3O2)cc1OC (stereo not given),i,i,i,i,nt,
COc1ccccc1/C=N/NC(=O)c1nnn(-c2nonc2N)c1-c1cccs1,i,92.8,nt,i,55.3,Diaph ctr 10uM=84.9;Diaph ctr 30uM=66.5
COc1cccc2c3cccc(OC)c3c3[nH]cnc3c12,i,68,i,i,i,
C[C@@H](N)P(=O)(O)C[C@H](Cc1ccccc1)C(=O)O,nt,nt,i,nt,nt,
